Results: publication PMC7862700, “An all-to-all approach to the identification of sequence-specific readers for epigenetic DNA modifications on cytosine”

Tests used:
Assay in all cases: DAPPL (digital affinity profiling via proximity ligation, sequencing); 10 mM Tris-HCl pH 7.5, 50 mM NaCl, 1 mM DTT, 4% glycerol, room temperature, 30 min; GST-TFs on glutathione beads, 16-mer random dsDNA library, 0.1% formaldehyde crosslink after washing; high values mean tight binding
Conditions in all cases: protein: recombinant; tags: N-terminal GST; dsDNA, one strand shown
[1] = biological target: T1, FLI1 (Homo sapiens, UniProt Q01543 1-452)
T1 sequence: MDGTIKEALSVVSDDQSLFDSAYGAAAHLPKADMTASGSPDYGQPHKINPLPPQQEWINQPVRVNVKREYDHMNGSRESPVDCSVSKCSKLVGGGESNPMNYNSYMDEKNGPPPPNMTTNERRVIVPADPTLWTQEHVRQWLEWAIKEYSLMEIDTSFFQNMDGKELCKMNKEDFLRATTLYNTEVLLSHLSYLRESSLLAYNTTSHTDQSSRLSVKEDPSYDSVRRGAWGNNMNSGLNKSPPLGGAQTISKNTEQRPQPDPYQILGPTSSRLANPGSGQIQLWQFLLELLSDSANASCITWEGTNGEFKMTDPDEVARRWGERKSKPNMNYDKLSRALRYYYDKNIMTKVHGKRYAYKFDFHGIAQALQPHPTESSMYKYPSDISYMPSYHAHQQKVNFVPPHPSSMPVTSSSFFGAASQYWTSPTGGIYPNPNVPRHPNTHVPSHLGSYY
Summary of the method: (§1)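 Binding signal is each hexamer's read frequency for a factor divided by its frequency in the tag-only sample. The factors were GST-fused human transcription factors from yeast, captured on glutathione beads, DNA-barcoded and pooled with that sample. Pools were incubated with 200 nmole of a random double-stranded 16-mer DNA library in Tris/NaCl/DTT/glycerol buffer at room temperature for 30 min, then washed, crosslinked with 0.1% formaldehyde, proximity-ligated with BsaI/T4 ligase (1 h, 37 °C), PCR-amplified and sequenced on an Illumina NextSeq500.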

[2] = biological target: T2, ELK1 (Homo sapiens, UniProt P19419 1-428)
T2 sequence: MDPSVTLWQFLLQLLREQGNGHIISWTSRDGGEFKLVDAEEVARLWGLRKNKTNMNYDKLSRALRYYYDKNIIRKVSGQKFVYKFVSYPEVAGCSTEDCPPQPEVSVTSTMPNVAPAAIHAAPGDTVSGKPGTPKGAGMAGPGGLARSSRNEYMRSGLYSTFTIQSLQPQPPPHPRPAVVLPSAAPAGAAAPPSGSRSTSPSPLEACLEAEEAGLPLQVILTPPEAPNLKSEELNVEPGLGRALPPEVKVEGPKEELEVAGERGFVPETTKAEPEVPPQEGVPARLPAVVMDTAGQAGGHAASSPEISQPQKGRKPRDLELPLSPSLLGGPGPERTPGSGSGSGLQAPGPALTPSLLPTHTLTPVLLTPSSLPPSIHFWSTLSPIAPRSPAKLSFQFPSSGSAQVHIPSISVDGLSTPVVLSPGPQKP
Summary of the method: as §1

[3] = biological target: T3, GABPA (Homo sapiens, UniProt Q06546 1-454)
T3 sequence: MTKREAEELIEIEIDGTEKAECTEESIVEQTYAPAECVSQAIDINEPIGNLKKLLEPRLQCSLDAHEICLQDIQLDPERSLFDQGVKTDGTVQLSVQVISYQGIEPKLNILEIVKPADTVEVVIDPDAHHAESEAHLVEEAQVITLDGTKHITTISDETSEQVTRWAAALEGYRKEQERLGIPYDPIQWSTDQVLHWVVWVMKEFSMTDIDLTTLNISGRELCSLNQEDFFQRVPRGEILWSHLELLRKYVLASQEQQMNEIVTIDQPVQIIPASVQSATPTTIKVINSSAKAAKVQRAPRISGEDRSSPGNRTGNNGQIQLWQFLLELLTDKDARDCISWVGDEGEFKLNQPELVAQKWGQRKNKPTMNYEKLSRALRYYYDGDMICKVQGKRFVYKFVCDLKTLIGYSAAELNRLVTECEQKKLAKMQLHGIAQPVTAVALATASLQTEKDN
Summary of the method: as §1

[4] = biological target: T4, ERG (Homo sapiens, UniProt P11308 1-479)
T4 sequence: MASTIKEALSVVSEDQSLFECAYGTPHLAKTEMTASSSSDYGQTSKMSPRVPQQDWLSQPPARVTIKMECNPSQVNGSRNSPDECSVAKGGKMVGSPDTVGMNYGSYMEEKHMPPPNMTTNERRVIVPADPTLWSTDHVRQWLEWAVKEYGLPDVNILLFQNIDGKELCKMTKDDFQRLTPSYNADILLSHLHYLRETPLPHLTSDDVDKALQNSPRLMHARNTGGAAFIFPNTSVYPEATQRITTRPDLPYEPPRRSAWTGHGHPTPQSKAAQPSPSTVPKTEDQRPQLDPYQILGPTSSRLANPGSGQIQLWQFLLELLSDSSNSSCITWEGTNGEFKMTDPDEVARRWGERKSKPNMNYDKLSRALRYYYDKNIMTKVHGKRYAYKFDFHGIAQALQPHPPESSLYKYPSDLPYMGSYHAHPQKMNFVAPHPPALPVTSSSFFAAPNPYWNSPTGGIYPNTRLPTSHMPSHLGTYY
Summary of the method: as §1

[5] = biological target: ELF1 (Homo sapiens, UniProt P32519 1-619)
ELF1, sequence (P32519 whole entry): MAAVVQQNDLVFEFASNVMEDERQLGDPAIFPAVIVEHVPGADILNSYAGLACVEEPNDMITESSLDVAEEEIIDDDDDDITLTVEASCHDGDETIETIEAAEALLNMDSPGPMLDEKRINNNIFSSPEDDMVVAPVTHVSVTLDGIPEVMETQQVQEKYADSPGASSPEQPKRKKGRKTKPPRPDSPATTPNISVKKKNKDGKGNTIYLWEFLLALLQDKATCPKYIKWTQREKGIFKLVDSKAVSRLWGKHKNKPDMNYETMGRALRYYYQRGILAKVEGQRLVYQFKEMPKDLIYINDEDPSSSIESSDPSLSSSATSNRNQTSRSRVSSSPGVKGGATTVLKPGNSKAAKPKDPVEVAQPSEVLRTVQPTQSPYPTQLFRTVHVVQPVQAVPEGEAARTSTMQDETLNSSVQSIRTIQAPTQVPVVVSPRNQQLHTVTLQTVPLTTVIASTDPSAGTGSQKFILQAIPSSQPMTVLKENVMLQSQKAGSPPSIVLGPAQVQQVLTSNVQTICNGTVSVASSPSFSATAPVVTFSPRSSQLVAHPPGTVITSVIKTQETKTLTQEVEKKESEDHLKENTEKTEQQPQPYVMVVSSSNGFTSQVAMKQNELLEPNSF
Summary of the method: as §1

[6] = biological target: T5, EHF (Homo sapiens, UniProt Q9NZC4 1-300)
T5 sequence: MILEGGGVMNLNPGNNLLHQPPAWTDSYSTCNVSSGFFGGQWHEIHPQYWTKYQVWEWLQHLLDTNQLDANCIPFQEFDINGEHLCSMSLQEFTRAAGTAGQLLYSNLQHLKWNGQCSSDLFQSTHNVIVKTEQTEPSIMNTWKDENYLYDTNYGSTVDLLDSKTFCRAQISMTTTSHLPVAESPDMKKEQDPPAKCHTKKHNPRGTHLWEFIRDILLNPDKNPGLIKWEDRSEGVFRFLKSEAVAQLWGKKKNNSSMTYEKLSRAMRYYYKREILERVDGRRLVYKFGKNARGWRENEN
Summary of the method: as §1

[7] = biological target: T6, FEV (Homo sapiens, UniProt Q99581 1-238)
T6 sequence: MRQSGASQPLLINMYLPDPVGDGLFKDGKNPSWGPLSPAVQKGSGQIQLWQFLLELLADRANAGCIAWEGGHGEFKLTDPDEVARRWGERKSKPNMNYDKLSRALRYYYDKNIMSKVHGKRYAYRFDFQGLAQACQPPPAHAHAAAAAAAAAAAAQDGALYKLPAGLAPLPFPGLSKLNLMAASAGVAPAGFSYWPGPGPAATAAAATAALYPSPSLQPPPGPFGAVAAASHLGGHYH
Summary of the method: as §1

[8] = biological target: ETV5 (Homo sapiens, UniProt P41161 1-510)
ETV5, sequence (P41161 whole entry): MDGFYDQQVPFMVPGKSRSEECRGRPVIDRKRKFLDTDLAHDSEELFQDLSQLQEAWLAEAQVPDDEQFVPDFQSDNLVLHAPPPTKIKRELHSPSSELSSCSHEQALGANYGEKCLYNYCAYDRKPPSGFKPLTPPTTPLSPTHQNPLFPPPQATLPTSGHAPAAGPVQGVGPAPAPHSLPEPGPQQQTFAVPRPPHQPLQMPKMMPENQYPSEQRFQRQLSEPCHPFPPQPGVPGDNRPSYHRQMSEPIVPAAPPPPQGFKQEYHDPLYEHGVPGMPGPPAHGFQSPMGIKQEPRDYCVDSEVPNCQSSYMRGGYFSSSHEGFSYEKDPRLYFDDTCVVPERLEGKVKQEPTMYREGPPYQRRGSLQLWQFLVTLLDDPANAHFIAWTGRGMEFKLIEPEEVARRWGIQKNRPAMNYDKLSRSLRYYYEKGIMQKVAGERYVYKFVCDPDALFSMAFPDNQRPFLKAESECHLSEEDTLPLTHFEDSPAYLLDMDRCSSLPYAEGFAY
Summary of the method: as §1

[9] = biological target: ELF4 (Homo sapiens, UniProt Q99607 1-663)
ELF4, sequence (Q99607 whole entry): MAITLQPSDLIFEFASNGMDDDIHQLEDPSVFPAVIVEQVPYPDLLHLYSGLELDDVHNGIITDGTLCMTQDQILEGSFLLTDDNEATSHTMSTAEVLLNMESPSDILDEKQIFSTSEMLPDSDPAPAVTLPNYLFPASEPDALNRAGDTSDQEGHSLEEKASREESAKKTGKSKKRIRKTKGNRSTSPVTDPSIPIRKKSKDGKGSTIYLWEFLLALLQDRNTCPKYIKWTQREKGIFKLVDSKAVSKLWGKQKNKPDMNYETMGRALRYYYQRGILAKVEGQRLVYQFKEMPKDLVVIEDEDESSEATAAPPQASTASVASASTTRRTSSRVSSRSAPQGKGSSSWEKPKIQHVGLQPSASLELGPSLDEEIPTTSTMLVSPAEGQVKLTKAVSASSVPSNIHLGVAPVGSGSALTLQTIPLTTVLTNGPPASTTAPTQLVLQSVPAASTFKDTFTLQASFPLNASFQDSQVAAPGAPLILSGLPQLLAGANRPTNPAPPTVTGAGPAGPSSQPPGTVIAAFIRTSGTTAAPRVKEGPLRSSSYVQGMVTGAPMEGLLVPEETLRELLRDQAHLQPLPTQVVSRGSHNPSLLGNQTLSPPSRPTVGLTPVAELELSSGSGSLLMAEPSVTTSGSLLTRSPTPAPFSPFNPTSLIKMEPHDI
Summary of the method: as §1

[10] = biological target: T7, ETV2 (Homo sapiens, UniProt O00321 1-342)
T7 sequence: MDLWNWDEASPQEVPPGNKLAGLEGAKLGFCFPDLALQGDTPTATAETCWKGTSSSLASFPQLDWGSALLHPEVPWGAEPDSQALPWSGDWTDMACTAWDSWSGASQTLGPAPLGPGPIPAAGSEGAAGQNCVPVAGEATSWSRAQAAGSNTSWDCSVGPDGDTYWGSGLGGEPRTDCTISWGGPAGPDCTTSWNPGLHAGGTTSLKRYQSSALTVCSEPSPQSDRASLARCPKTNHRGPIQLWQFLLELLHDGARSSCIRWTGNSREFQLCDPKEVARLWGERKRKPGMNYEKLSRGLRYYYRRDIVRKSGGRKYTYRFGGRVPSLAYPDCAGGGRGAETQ
Summary of the method: as §1

[11] = biological target: T8, ERF (Homo sapiens, UniProt P50548 1-548)
T8 sequence: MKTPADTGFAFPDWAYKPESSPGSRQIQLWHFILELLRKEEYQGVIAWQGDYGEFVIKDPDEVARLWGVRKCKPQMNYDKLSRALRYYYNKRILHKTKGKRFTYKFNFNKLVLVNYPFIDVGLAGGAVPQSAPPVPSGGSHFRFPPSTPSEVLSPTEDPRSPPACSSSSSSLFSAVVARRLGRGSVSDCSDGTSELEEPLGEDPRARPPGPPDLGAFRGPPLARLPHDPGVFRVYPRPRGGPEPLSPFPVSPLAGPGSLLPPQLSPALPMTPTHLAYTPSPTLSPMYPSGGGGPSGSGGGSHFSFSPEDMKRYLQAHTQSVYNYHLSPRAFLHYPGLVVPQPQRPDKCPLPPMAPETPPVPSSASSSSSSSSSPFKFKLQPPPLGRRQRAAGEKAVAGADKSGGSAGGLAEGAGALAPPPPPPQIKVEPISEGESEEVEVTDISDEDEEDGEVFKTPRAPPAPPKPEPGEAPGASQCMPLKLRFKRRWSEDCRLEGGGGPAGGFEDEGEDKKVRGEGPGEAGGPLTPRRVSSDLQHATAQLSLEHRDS
Summary of the method: as §1

[12] = biological target: T9, ETV3L (Homo sapiens, UniProt Q6ZN32 1-361)
T9 sequence: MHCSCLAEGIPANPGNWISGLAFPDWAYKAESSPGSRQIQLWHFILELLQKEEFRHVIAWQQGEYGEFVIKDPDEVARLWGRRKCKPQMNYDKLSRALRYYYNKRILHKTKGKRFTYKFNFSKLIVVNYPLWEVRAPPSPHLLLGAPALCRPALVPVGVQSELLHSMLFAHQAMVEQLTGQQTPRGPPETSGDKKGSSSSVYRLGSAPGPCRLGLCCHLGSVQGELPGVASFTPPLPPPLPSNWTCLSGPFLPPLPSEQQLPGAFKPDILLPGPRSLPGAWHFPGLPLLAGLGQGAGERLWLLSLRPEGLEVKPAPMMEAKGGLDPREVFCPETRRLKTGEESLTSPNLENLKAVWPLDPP
Summary of the method: as §1

[13] = biological target: T10, ETS2 (Homo sapiens, UniProt P15036 1-469)
T10 sequence: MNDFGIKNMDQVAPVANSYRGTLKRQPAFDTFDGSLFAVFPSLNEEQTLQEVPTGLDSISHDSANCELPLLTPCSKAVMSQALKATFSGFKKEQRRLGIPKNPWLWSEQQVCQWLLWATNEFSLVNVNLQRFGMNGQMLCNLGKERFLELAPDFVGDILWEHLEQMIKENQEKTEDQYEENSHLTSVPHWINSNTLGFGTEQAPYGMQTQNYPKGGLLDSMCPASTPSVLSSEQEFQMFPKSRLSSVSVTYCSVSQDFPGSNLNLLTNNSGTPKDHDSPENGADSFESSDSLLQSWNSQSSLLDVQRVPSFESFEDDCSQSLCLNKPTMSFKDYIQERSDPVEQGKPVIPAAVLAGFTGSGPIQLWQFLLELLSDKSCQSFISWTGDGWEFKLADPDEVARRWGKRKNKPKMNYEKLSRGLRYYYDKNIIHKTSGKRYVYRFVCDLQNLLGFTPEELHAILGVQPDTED
Summary of the method: as §1

[14] = biological target: T11, ETV7 (Homo sapiens, UniProt Q9Y603 1-341)
T11 sequence: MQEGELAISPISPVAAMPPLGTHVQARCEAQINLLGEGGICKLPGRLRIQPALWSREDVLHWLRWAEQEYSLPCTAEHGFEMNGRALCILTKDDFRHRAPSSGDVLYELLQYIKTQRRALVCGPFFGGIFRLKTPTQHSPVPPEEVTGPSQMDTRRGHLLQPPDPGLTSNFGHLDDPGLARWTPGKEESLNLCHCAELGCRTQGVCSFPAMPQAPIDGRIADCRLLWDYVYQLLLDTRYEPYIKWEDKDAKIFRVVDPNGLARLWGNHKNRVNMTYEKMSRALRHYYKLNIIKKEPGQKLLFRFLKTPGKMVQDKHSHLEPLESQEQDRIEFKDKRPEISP
Summary of the method: as §1

[15] = biological target: SPIB (Homo sapiens, UniProt Q01892 1-262)
SPIB, sequence (Q01892 whole entry): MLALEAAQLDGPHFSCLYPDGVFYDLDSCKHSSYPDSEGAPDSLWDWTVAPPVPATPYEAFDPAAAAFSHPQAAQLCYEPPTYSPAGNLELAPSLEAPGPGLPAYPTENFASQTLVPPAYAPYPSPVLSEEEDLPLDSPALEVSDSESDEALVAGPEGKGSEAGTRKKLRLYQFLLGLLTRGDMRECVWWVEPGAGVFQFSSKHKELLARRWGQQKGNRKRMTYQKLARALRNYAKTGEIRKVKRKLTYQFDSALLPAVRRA
Summary of the method: as §1

[16] = biological target: T12, ETV3 (Homo sapiens, UniProt P41162-2 1-143)
T12 sequence: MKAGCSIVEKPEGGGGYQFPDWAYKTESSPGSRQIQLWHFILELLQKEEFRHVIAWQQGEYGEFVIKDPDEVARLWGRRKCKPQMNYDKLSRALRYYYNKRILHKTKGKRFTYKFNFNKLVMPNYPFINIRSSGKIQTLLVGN
Summary of the method: as §1

[17] = biological target: ETV6 (Homo sapiens, UniProt P41212 1-452)
ETV6, sequence (P41212 whole entry): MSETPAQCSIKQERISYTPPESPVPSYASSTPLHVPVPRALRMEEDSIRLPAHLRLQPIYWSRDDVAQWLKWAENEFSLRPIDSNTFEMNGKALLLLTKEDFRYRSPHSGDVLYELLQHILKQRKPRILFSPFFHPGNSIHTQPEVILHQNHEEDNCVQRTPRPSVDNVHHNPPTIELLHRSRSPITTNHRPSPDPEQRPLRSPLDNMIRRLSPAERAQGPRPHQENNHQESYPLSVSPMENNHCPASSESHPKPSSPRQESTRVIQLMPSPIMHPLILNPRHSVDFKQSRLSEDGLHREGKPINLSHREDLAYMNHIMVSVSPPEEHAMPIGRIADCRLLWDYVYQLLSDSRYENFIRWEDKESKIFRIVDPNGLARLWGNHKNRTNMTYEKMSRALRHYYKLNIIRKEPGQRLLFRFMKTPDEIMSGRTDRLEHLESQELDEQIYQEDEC
Summary of the method: as §1

| Sequence | binding signal [1] | binding signal [2] | binding signal [3] | binding signal [4] | binding signal [5] | binding signal [6] | binding signal [7] | binding signal [8] | binding signal [9] | binding signal [10] | binding signal [11] | binding signal [12] | binding signal [13] | binding signal [14] | binding signal [15] | binding signal [16] | binding signal [17] |
| --- | --- | --- | --- | --- | --- | --- | --- | --- | --- | --- | --- | --- | --- | --- | --- | --- | --- |
| ACAGCA | 1.01 fold enrichment (6-mer frequency, TF over GST control) | 1.03 fold enrichment (6-mer frequency, TF over GST control) | 1.08 fold enrichment (6-mer frequency, TF over GST control) | 1 fold enrichment (6-mer frequency, TF over GST control) | 1.06 fold enrichment (6-mer frequency, TF over GST control) | 1.03 fold enrichment (6-mer frequency, TF over GST control) | 1 fold enrichment (6-mer frequency, TF over GST control) | 1.03 fold enrichment (6-mer frequency, TF over GST control) | 1.04 fold enrichment (6-mer frequency, TF over GST control) | 1.06 fold enrichment (6-mer frequency, TF over GST control) | 1.07 fold enrichment (6-mer frequency, TF over GST control) | 1.06 fold enrichment (6-mer frequency, TF over GST control) | 1.09 fold enrichment (6-mer frequency, TF over GST control) | 1.15 fold enrichment (6-mer frequency, TF over GST control) |  |  |  |
| TGTGCG | 1.03 fold enrichment (6-mer frequency, TF over GST control) | 1.08 fold enrichment (6-mer frequency, TF over GST control) |  |  |  |  |  | 1.04 fold enrichment (6-mer frequency, TF over GST control) | 1.01 fold enrichment (6-mer frequency, TF over GST control) | 1.2 fold enrichment (6-mer frequency, TF over GST control) | 1.06 fold enrichment (6-mer frequency, TF over GST control) |  | 1.05 fold enrichment (6-mer frequency, TF over GST control) |  | 1.01 fold enrichment (6-mer frequency, TF over GST control) | 1.04 fold enrichment (6-mer frequency, TF over GST control) | 1.06 fold enrichment (6-mer frequency, TF over GST control) |
